Here are results for eight compounds from PubChem BioAssay.

Active and inactive are the calls of the source. Unless noted, no rule for the calls is given here.

A short description of test [1]: compound effects on lung adenocarcinoma cell viability – A549, calcein-AM fluorescence, 48 h, basal, profiling panel (AID 1162). Also: test concentration not given here. The following applies: higher = more signal.
A short description of test [2]: compound effects on differentiated 3T3-L1 adipocyte viability – cell-based, 3T3-L1 adipocytes, calcein-AM fluorescence, 48 h, basal, profiling panel (AID 1163). Also: test concentration not given here. Particulars: 3T3-L1 adipocytes viability, higher = more signal.
Test [3] is described as follows: compound effects on hepatocellular carcinoma cell viability – HepG2, calcein-AM fluorescence, 48 h, basal, profiling panel (AID 1164). Also: test concentration not given here. The following applies: higher = more signal.
Test [4] can be described thus: compound effects on multiple myeloma cell viability – MM1S, calcein-AM fluorescence, 48 h, basal, profiling panel (AID 1165).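 Also: viability of MM1S multiple myeloma cells under basal unstimulated conditions; test concentration not given here.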 Particulars: higher = more signal.
Test [5] is described as follows: calcein-AM signal in unstimulated myeloma cells – cell-based, calcein-AM fluorescence, 48 h, PK04 Diversity Set, profiling panel (AID 1166).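 Also: cells grown under basal conditions without added stimulus; test concentration not given here.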 Particulars: RPMI8226 myeloma viability, higher = more signal.
Test [6] in a line: JC-1 mitochondrial signal, unstimulated HepG2 cells – cell-based, JC-1 fluorescence, 24 h, 100 nL compound, profiling panel (AID 1167). Also: test concentration not given here. Particulars: HepG2 mitochondrial potential, higher = more signal.
The nature of test [7]: JC-1 mitochondrial signal, unstimulated adipocytes – cell-based, JC-1 fluorescence, 3T3-L1 adipocytes, 24 h, 100 nL compound, profiling panel (AID 1168). Also: test concentration not given here. The following applies: JC-1 mitochondrial fluorescence, higher = more signal, called active from +8 up or from −8 down.
The nature of test [8]: JC-1 mitochondrial signal, unstimulated myeloma cells – cell-based, JC-1 fluorescence, RPMI8226, 24 h, 100 nL compound, profiling panel (AID 1169). Also: test concentration not given here. Particulars: JC-1 mitochondrial potential fluorescence, higher = more signal.
The nature of test [9]: JC-1 mitochondrial signal, unstimulated MM1S myeloma – cell-based, JC-1 fluorescence, 24 h, 100 nL compound, profiling panel (AID 1170). Also: test concentration not given here. Particulars: MM1S mitochondrial potential, higher = more signal.
Test [10] is described as follows: resazurin metabolic signal in A549 cells – cell-based, resazurin fluorescence, 24 h, PK04 Diversity Set, profiling panel (AID 1171). Also: test concentration not given here. The following applies: A549 viability, higher = more signal, called active from +8 up or from −8 down.
The nature of test [11]: resazurin metabolic signal in HepG2 cells – cell-based, resazurin fluorescence, 24 h, PK04 Diversity Set, profiling panel (AID 1172). Also: test concentration not given here. The following applies: HepG2 viability, higher = more signal.
The nature of test [12]: budding yeast growth changes without added modifier – OD600, strain BY4716, 24 h, basal condition, primary screen (AID 1173). Particulars: S. cerevisiae BY4716 growth, OD600, 24 h; higher = more signal, called active from +8 up or from −8 down.
Test [13] is described as follows: viability profiling in MM1S myeloma cells – cell-based, resazurin fluorescence, basal, 24 h, PK04 Diversity Set, profiling panel (AID 1174). Also: test concentration not given here. Particulars: higher = more signal, called active from +8 up or from −8 down. A general note: Resazurin is reduced to fluorescent resorufin, in cell work by metabolically active cells.
Test [14] concerns the target Dihydroorotate dehydrogenase (quinone), mitochondrial (Plasmodium falciparum (isolate 3D7)) (UniProt Q08210). In words: inhibition of P. falciparum DHODH – biochemical, C-terminal His tag, absorbance 600 nm, primary screen (AID 1175).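 Also: recombinant parasite enzyme with a five histidine tag at its C terminus; test concentration not given here.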 The following applies: PfDHODH enzyme, DCIP absorbance 600 nm; higher = more signal, called active from +8 up or from −8 down.
Test [15] in a line: inhibition of PAO1 biofilm formation – strain PAO1, LB-PBS medium, absorbance 600 nm, primary screen (AID 1176). Also: test concentration not given here. Particulars: P. aeruginosa PAO1 growth/biofilm, A600, 12 h; higher = more signal.
A short description of test [16]: growth modulation of vineyard yeast isolate – strain RM11-1a, OD600, basal, 24 h, primary screen (AID 1177).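 Also: cultures grown under basal conditions with no added stressor; test concentration not given here.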 The following applies: S. cerevisiae RM11-1a growth, OD600, 24 h; higher = more signal, called active from +8 up or from −8 down.
A short description of test [17]: growth of efflux-deficient E. coli DRC39 – strain DRC39, OD650, 24 h, E. coli filamentation inducers, primary screen (AID 1178).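 Also: growth measured as culture turbidity by optical density at 650 nm; test concentration not given here.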 Particulars: E. coli DRC39 acrAB, higher = more signal, called active from +8 up or from −8 down.
A short description of test [18]: growth of efflux-deficient E. coli DRC39 – strain DRC39, OD650, 48 h, E. coli filamentation inducers, primary screen (AID 1179).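 Also: screen aims at cell division blockers that make cells filament.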 The following applies: E. coli DRC39 delta-acrAB growth, higher = more signal, called active from +8 up or from −8 down.
A short description of test [19]: viability profiling in RPMI8226 myeloma cells – cell-based, resazurin fluorescence, basal, 24 h, PK04 Diversity Set, profiling panel (AID 1180).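 Also: RPMI8826 multiple myeloma cell line at 5000 cells per well; test concentration not given here.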 The following applies: higher = more signal.
Test [20] addresses E3 ubiquitin-protein ligase XIAP (Homo sapiens) (UniProt P98170). In words: small molecules binding XIAP protein – biophysical, small-molecule microarray, fluorescence 635 nm, primary screen (AID 1181).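 Also: score merges 667 nm emission and signal to noise over triplicate slides.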 The following applies: higher = more signal.

Chain of E3 ubiquitin-protein ligase XIAP (Homo sapiens) (P98170 whole entry, looked up): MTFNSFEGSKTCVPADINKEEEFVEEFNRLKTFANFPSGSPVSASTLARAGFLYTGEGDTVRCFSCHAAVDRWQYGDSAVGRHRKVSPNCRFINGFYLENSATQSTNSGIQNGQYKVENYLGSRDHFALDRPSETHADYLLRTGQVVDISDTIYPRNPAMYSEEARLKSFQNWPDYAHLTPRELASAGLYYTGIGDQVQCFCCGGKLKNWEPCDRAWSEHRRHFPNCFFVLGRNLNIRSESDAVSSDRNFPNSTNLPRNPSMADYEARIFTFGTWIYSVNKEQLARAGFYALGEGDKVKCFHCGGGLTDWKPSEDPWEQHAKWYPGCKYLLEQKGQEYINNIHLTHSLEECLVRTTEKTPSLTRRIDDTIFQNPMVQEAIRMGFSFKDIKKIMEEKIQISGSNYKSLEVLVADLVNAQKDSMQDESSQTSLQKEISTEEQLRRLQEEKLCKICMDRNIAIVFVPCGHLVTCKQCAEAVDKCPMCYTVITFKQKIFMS
Chain of Dihydroorotate dehydrogenase (quinone), mitochondrial (Plasmodium falciparum (isolate 3D7)) (Q08210 whole entry, looked up): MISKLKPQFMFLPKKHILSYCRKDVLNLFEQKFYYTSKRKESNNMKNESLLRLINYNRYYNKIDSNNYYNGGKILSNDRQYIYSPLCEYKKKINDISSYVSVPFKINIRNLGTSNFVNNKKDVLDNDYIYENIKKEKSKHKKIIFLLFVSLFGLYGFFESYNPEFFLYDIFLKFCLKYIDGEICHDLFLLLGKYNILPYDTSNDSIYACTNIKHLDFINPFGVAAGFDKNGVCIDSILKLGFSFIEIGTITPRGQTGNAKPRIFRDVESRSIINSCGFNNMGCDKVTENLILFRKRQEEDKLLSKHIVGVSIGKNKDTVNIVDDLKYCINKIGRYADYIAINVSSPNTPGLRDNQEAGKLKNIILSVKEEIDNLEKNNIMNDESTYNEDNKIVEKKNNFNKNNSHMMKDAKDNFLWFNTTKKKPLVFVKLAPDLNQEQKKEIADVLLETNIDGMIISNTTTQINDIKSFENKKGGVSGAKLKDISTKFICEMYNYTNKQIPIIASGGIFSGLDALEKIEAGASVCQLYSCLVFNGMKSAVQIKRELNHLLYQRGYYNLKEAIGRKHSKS

`O=C1O[C@@H](c2ccccc2)[C@@H](c2ccccc2)N2[C@@H](c3ccc(OCCO)cc3)[C@]3(C(=O)Nc4ccc(C#CC5=CCCCC5)cc43)[C@@H](C(=O)Nc3nc4ccccc4s3)[C@H]12`: the z-score in test [1] was 0.583; in [2], 0.0884; in test [3] it was 0.803; in test [4] it was -1.69; in test [5], -2.18; in [6] it was -3.08. In addition, the z-score in test [7] was -0.395 (inactive); in test [8], -1.12; in test [9], -1.92; in test [10], -1.27 (inactive); in test [11] it was -0.533; in test [12], 1.46 (inactive). The z-score was -1.21 (inactive) in test [13]; 3.52 (inactive) in test [15]; 2.53 (inactive) in [16]; -0.304 (inactive) in test [17]; 0.141 (inactive) in test [18]; -1 in test [19]. In addition, the composite z-score in [14] is -4.05 (inactive); in test [20], -0.339.

With `O=C1O[C@H](c2ccccc2)[C@H](c2ccccc2)N2[C@H]1[C@@H](C(=O)O)[C@]1(C(=O)Nc3ccccc31)[C@H]2c1ccc(OCCO)cc1`, the z-score was -0.29 in [1]; 1.11 in test [2]; -0.119 in test [3]; 0.338 in [4]; -2.44 in [5]; -0.706 in [6]. Besides, the z-score in test [7] was 0.254 (inactive); in [8], -0.295; in test [9], 0.0484; in test [10], 0.683 (inactive); in test [11], 0.0019; in [12], -0.302 (inactive). For the same compound, the z-score in test [13] was -0.0917 (inactive); in test [15] it was 0.0485 (inactive); in [16], -0.785 (inactive); in test [17], -0.545 (inactive); in test [18], -0.858 (inactive); in test [19], 1.16. The composite z-score in [14] was -0.652 (inactive); in test [20] it was 0.18.

With `O=C(CS)NCCCCCCNC(=O)[C@H]1C[C@H]2C(=O)NCC(=O)N2[C@H]1c1cccc(OCCO)c1`, the z-score in test [1] was -0.109; in test [2], 1.18; in [3], -0.232; in [4], -0.436; in test [5], -1.09; in [6], -0.407. The z-score in test [7] was 0.225 (inactive); in test [8], 0.211; in test [9] it was -0.497; in test [10], -0.15 (inactive); in [11], -0.39; in test [12], -0.462 (inactive). Besides, the z-score is -0.0674 (inactive) in test [13]; 0.339 (inactive) in [15]; 0.0796 (inactive) in test [16]; 0.469 (inactive) in test [17]; -0.814 (inactive) in test [18]; -0.348 in test [19]. The composite z-score is -0.59 (inactive) in test [14] and 0.0269 in test [20].

Consider `[N-]=[N+]=NCc1ccccc1C[C@@]1(C(N)=O)N=C(c2ccc(OCCCO)cc2)O[C@@H]1c1ccccc1N=[N+]=[N-]`, for which the z-score was -0.908 in [1]; -0.278 in test [2]; -0.705 in [3]; -3 in test [4]; -3.1 in test [5]; -1.07 in test [6]. Moreover, the z-score in test [7] is -0.71 (inactive); in test [8], -1.08; in test [9], -0.62; in test [10] it was -0.583 (inactive); in test [11], 0.304; in test [12] it was -1.35 (inactive). Also, the z-score in test [13] is -1.32 (inactive); in test [15], 2.28 (inactive); in test [16], 0.0193 (inactive); in [17] it was 0.207 (inactive); in [18] it was -0.893 (inactive); in [19] it was -0.644. The composite z-score is 0.474 (inactive) in test [14] and 0.0871 in test [20].

Take `C=CCNC(=O)[C@H]1[C@@H]2C(=O)O[C@@H](c3ccccc3)[C@@H](c3ccccc3)N2[C@@H](c2ccc(O)cc2)[C@]12C(=O)Nc1ccc(C#CCC(C(=O)OC)C(=O)OC)cc12`: the z-score in test [1] is 0.33; in test [2], -0.0589; in [3], 0.102; in test [4], -2.95; in test [5], -4.12; in [6], -0.922. In addition, the z-score in test [7] was -0.363 (inactive); in [8] it was -0.891; in [9], 0.111; in test [10], 0.0955 (inactive); in [11], -0.111; in test [12] it was 0.24 (inactive). Besides, the z-score was 0.0789 (inactive) in test [13]; 0.293 (inactive) in [15]; 0.249 (inactive) in test [16]; -0.254 (inactive) in test [17]; -0.0535 (inactive) in test [18]; -3.01 in test [19]. For the same compound, the composite z-score is -7.4 (inactive) in [14] and 0.256 in test [20].

As to `COC(=O)C(CC#Cc1ccc2c(c1)[C@]1(C(=O)N2)[C@H](C(N)=O)[C@H]2C(=O)O[C@H](c3ccccc3)[C@H](c3ccccc3)N2[C@@H]1c1ccccc1OCCO)C(=O)OC`, the z-score in [1] was -0.782; in test [2], -0.436; in [3], -4.23; in test [4] it was -3.4; in [5], -4.62; in [6] it was -0.82. In addition, the z-score in test [7] was 4.3 (inactive); in [8], -1.18; in [9], -2.2; in test [10], -2.83 (inactive); in test [11], -2.07; in test [12], 0.289 (inactive). Besides, the z-score was -9.27 (active) in test [13]; 2.35 (inactive) in [15]; 2.62 (inactive) in test [16]; 0.0025 (inactive) in [17]; 0.957 (inactive) in test [18]; -7.44 in test [19]. Besides, the figures for the composite z-score in test [14] and in test [20] were 1.53 (inactive) and 0.0289, respectively.

For `CN(C)C(=O)[C@]1(CCS(=O)(=O)c2ccccc2)N=C(c2ccc(OCCCO)cc2)O[C@@H]1c1ccccc1CN=[N+]=[N-]`, the z-score was -0.306 in test [1]; -0.0349 in test [2]; 0.589 in test [3]; -1.29 in [4]; 0.382 in test [5]; -0.12 in [6]. The z-score in [7] was -0.197 (inactive); in test [8] it was 0.0522; in test [9], -0.776; in test [10] it was 1.09 (inactive); in test [11] it was 1.46; in [12] it was 0.705 (inactive). The z-score in [13] is 0.273 (inactive); in test [15], 0.743 (inactive); in test [16], 0.3 (inactive); in [17] it was 0.293 (inactive); in [18] it was -0.373 (inactive); in [19] it was -0.0461. Also, the composite z-score in [14] is 0.37 (inactive); in test [20] it was 0.558.

`CCCCC(=C=CC[C@@H](O)c1ccccc1OCCO)C[C@@H](O)c1ccccn1`: the z-score in test [1] is -0.158; in test [2], -0.48; in test [3], 0.242; in test [4], -0.35; in test [5], -0.84; in test [6] it was -0.16. The z-score in [7] was 0.341 (inactive); in test [8], 0.495; in [9] it was -0.179; in [10] it was 0.756 (inactive); in test [11], 0.687; in test [12], -1.72 (inactive). In addition, the z-score in test [13] was 0.538 (inactive); in [15], 0.354 (inactive); in test [16] it was -0.506 (inactive); in test [17] it was 1.04 (inactive); in test [18] it was 0.52 (inactive); in test [19], 0.805. The composite z-score is -7.64 (inactive) in test [14] and -0.287 in test [20].
